Measured values taken from PubChem BioAssay AID1159580 (chemical genetic matrix, 2015).
Several values for one entry are separate records, joined by “and”; a condition that tells them apart may be missing. Identical values can stand only once. About 2,000 (36%) of roughly 5,500 compounds were called active. Inconclusive results (about 18%) are left out. Cut-off read from the data, not from the text of the source: active = normalized growth mostly below about 0.91 (no sharp cut-off); inconclusive = no clear call, values can overlap the other calls; inactive = mostly above about 0.92. The list shows a part of the results.

Test: chemical genetic growth profiling, strain panel (AID 1159580);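 note: tested at 20 µM; growth read once vehicle control cultures reached saturation at 30 °C; 1 = growth at the plate median or of vehicle wells; lower values mean less growth of the strain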
Conditions: S. cerevisiae deletion strains, growth OD
[1] = locus YGR078C, strain PAC10, active compounds read low
[2] = locus YNL153C, strain GIM3, active compounds read low

Measured: normalized growth

Cn1c(=O)c2[nH]c(-c3ccc(S(=O)(=O)O)cc3)nc2n(C)c1=O
inactive: locus YAL040C, strain CLN3, active compounds read low 1.01 | locus YCL061C, strain MRC1 (second series), active compounds read low 1.01 | locus YER002W, strain NOP16, active compounds read low 1.01 | [1] 1.01 | [2] 1.03 | locus YNL175C, strain NOP13, active compounds read low 1.01 | locus YNL197C, strain WHI3, active compounds read low 0.993 | locus YNL224C, strain SQS1, active compounds read low 1 | locus YOR083W, strain WHI5 (second series), active compounds read low 0.98 | locus YPL055C, strain LGE1, active compounds read low 1 | locus YPL241C, strain CIN2, active compounds read low 1.02

COC(=O)CC1C(C)(C)C(OC(C)=O)[C@@H]2[C@@H](OC(C)=O)[C@]34O[C@@]2(O)[C@]1(C)C3CC[C@]1(C)C4=CC(=O)O[C@H]1c1ccoc1 (stereo not given in full)
inactive: locus YAL013W, strain DEP1, active compounds read low 1.02 | locus YAL021C, strain ccr4, active compounds read low 1.03 | locus YAL026C, strain drs2, active compounds read low 0.991 | locus YAL030W, strain snc1, active compounds read low 1.01 | locus YBL061C, strain skt5, active compounds read low 0.998 | locus YBR009C, strain hhf1, active compounds read low 1.03 | locus YBR021W, strain FUR4, active compounds read low 1.04 | locus YBR023C, strain chs3, active compounds read low 1.01 | locus YBR171W, strain sec66, active compounds read low 1 | locus YBR229C, strain ROT2, active compounds read low 0.96 | locus YBR231C, strain swc5, active compounds read low 1.01 | locus YBR279W, strain paf1, active compounds read low 1.01 | locus YCL011C, strain gbp2, active compounds read low 1.01 | locus YCL016C, strain dcc1, active compounds read low 1.02 | locus YCL029C, strain bik1, active compounds read low 1.02 | locus YCL061C, strain MRC1, active compounds read low 1.01 | locus YCL069W, strain vba3, active compounds read low 1.01 | locus YCR088W, strain abp1, active compounds read low 1.01 | locus YDL005C, strain med2, active compounds read low 0.991 | locus YDL035C, strain GPR1, active compounds read low 0.98 | locus YDL040C, strain nat1, active compounds read low 1.02 | locus YDL074C, strain BRE1, active compounds read low 1.03 | locus YDL101C, strain DUN1, active compounds read low 1.02 | locus YDL134C, strain PPH21, active compounds read low 1.05 | locus YDL185W, strain tfp1, active compounds read low 0.977 | locus YDL192W, strain arf1, active compounds read low 0.983 | locus YDR001C, strain nth1, active compounds read low 1.01 | locus YDR069C, strain doa4, active compounds read low 1.02 | locus YDR101C, strain arx1, active compounds read low 0.975 | locus YDR137W, strain rgp1, active compounds read low 0.93 | locus YDR150W, strain NUM1, active compounds read low 1.01 | locus YDR159W, strain sac3, active compounds read low 1 | locus YDR162C, strain NBP2, active compounds read low 1 | locus YDR195W, strain ref2 1.01 | locus YDR297W, strain sur2, active compounds read low 1.02 | locus YDR318W, strain mcm21, active compounds read low 0.997 | locus YDR334W, strain swr1, active compounds read low 1.01 | locus YDR335W, strain msn5, active compounds read low 1.01 | locus YDR388W, active compounds read low 1.02 | locus YDR392W, strain spt3, active compounds read low 1.07 | locus YDR502C, strain sam2, active compounds read low 1.03 | locus YEL003W, strain gim4, active compounds read low 1.01 | locus YEL037C, strain rad23, active compounds read low 1 | locus YEL061C, strain CIN8 (second series), active compounds read low 1 | locus YEL061C, strain CIN8, active compounds read low 1 | locus YER015W, strain faa2, active compounds read low 1.01 | locus YER016W, strain bim1, active compounds read low 1.01 | locus YER110C, active compounds read low 0.998 | locus YER111C, strain swi4, active compounds read low 0.988 | locus YER155C, strain BEM2 (second series), active compounds read low 1.05 | locus YER155C, strain BEM2, active compounds read low 1.01 | locus YER167W, strain BCK2, active compounds read low 0.991 | locus YFR010W, strain ubp6, active compounds read low 1 | locus YGL078C, strain dbp3, active compounds read low 1.01 | locus YGL086W, strain mad1, active compounds read low 1.02 | locus YGL167C, strain pmr1, active compounds read low 1.01 | locus YGL173C, strain kem1, active compounds read low 1 | locus YGL227W, strain vid30, active compounds read low 1 | locus YGL240W, strain doc1, active compounds read low 1.01 | locus YGL248W, strain PDE1, active compounds read low 1.03 | locus YGL253W, strain hxk2, active compounds read low 0.953 | [1] 1.05 | locus YGR135W, strain pre9, active compounds read low 1.08 | locus YGR252W, strain gcn5, active compounds read low 1.09 | locus YHR013C, strain ard1, active compounds read low 1.02 | locus YHR027C, strain rpn1, active compounds read low 1.01 | locus YHR030C, strain SLT2, active compounds read low 1.03 | locus YHR079C, strain IRE1 (second series), active compounds read low 0.989 | locus YHR079C, strain IRE1, active compounds read low 1.04 | locus YHR094C, strain hxt1, active compounds read low 1 | locus YHR129C, strain ARP1, active compounds read low 1.02 | locus YHR142W, strain chs7, active compounds read low 0.983 | locus YHR200W, strain rpn10, active compounds read low 1.03 | locus YIL066C, strain RNR3, active compounds read low 0.979 | locus YIL073C, strain SPO22, active compounds read low 0.988 | locus YIL125W, strain kgd1, active compounds read low 0.991 | locus YIR030C, strain dcg1, active compounds read low 0.996 | locus YJL092W, strain hpr5, active compounds read low 1.01 | locus YJL095W, strain BCK1 (second series), active compounds read low 0.999 | locus YJL095W, strain BCK1, active compounds read low 1.07 and 1.02 | locus YJL115W, strain asf1, active compounds read low 0.998 | locus YJL129C, strain trk1, active compounds read low 0.984 | locus YJL134W, strain LCB3, active compounds read low 0.996 | locus YJL154C, strain vps35, active compounds read low 1.02 | locus YJL164C, strain tpk1, active compounds read low 1 | locus YJL166W, strain qcr8, active compounds read low 1.01 | locus YJL168C, strain set2, active compounds read low 1.02 | locus YJL187C, strain SWE1 (second series), active compounds read low 1.04 | locus YJR066W, strain TOR1, active compounds read low 0.963 | locus YKL009W, strain mrt4, active compounds read low 0.921 | locus YKL068W, active compounds read low 0.99 | locus YKL085W, strain MDH1 (second series), active compounds read low 1.01 | locus YKL085W, strain MDH1, active compounds read low 1.01 | locus YKL160W, strain elf1, active compounds read low 1.01 | locus YKL190W, strain CNB1, active compounds read low 1 | locus YKR001C, strain vps1, active compounds read low 0.978 | locus YKR026C, strain gcn3, active compounds read low 1.01 | locus YKR091W, strain srl3, active compounds read low 1.01 | locus YLL001W, strain dnm1, active compounds read low 1 | locus YLL026W, active compounds read low 0.999 | locus YLL041C, strain sdh2, active compounds read low 0.998 | locus YLR027C, strain aat2, active compounds read low 1.01 | locus YLR039C, strain RIC1, active compounds read low 0.934 | locus YLR058C, strain SHM2, active compounds read low 0.988 | locus YLR102C, strain apc9, active compounds read low 1.01 | locus YLR113W, strain HOG1, active compounds read low 0.998 | locus YLR221C, strain rsa3, active compounds read low 1.03 | locus YLR258W, strain gsy2, active compounds read low 1 | locus YLR262C, strain YPT6 (second series), active compounds read low 0.963 | locus YLR262C, strain YPT6, active compounds read low 0.899 | locus YLR268W, strain sec22, active compounds read low 0.983 | locus YLR320W, strain mms22, active compounds read low 1.01 | locus YLR330W, strain CHS5, active compounds read low 1.01 | locus YLR342W, strain FKS1 (second series), active compounds read low 1.06 | locus YLR342W, strain FKS1, active compounds read low 1.01 | locus YLR357W, strain rsc2, active compounds read low 1.06 | locus YLR370C, strain arc18, active compounds read low 1.03 | locus YLR371W, strain rom2, active compounds read low 1.01 | locus YLR384C, strain iki3, active compounds read low 0.99 | locus YLR418C, strain cdc73, active compounds read low 1.07 | locus YML016C, strain PPZ1, active compounds read low 1.01 | locus YML032C, strain rad52, active compounds read low 0.991 | locus YML120C, strain ndi1, active compounds read low 1.03 | locus YML124C, strain tub3, active compounds read low 0.997 | locus YMR058W, strain fet3, active compounds read low 1.01 | locus YMR078C, strain ctf18, active compounds read low 0.998 | locus YMR125W, strain sto1, active compounds read low 1.02 | locus YMR129W, active compounds read low 0.996 | locus YMR205C, strain PFK2, active compounds read low 1.02 | locus YMR223W, strain ubp8, active compounds read low 1.03 | locus YMR231W, strain pep5, active compounds read low 0.994 | locus YMR307W, strain GAS1, active compounds read low 1.02 | locus YNL067W, strain RPL9B, active compounds read low 1.05 | locus YNL071W, strain lat1, active compounds read low 1.01 | locus YNL128W, strain TEP1, active compounds read low 0.97 | [2] 1.05 | locus YNL183C, strain NPR1, active compounds read low 0.978 | locus YNL209W, strain ssb2, active compounds read low 1.02 | locus YNL233W, strain BNI4, active compounds read low 1.08 | locus YNL248C, strain rpa49, active compounds read low 0.999 | locus YNL250W, strain rad50, active compounds read low 1 | locus YNL271C, strain bni1, active compounds read low 1 | locus YNL298W, strain CLA4, active compounds read low 1.01 | locus YNL307C, strain MCK1, active compounds read low 1.01 | locus YNL322C, strain KRE1 (second series), active compounds read low 1.01 | locus YNR049C, strain mso1, active compounds read low 1.01 | locus YNR052C, strain pop2, active compounds read low 1.06 | locus YOL012C, strain htz1 1.16 | locus YOL147C, strain pex11, active compounds read low 1 | locus YOR001W, strain rrp6, active compounds read low 1.02 | locus YOR061W, strain CKA2, active compounds read low 0.946 | locus YOR069W, strain VPS5, active compounds read low 1.01 | locus YOR070C, strain gyp1, active compounds read low 1.01 | locus YOR080W, strain dia2, active compounds read low 1 | locus YOR083W, strain WHI5, active compounds read low 1.01 | locus YOR106W, strain vam3, active compounds read low 1.02 | locus YOR136W, strain idh2, active compounds read low 1.02 | locus YOR144C, strain elg1, active compounds read low 1 | locus YOR184W, strain ser1, active compounds read low 0.957 | locus YOR231W, strain MKK1, active compounds read low 0.995 | locus YOR265W, strain rbl2, active compounds read low 1 | locus YOR270C, strain vph1, active compounds read low 0.806 | locus YOR290C, strain snf2, active compounds read low 1.01 | locus YOR316C, strain cot1, active compounds read low 1.01 | locus YPL051W, strain arl3, active compounds read low 1.02 | locus YPL078C, strain atp4, active compounds read low 1 | locus YPL106C, strain sse1, active compounds read low 1.06 | locus YPL240C, strain hsp82, active compounds read low 1.01 | locus YPL256C, strain CLN2, active compounds read low 1.04 | locus YPR119W, strain clb2, active compounds read low 1 | locus YPR141C, strain kar3, active compounds read low 0.979 | locus YPR163C, strain tif3, active compounds read low 1.01 | locus YPR167C, strain met16, active compounds read low 1.01 | strain wtn01, active compounds read low 0.982
